Data reported in PubChem BioAssay AID485344 (National Center for Advancing Translational Sciences (NCATS), 2010).
Screen size: about 340,000 compounds; about 6,900 (2%) were called active. Shown is part of a subset that was picked to be rich in actives. Values without a mark were called inactive. No stated cut-off is given here; in the data, active means inhibition above about 30%; inactive means below that, where a call was filed.

The compounds below were run against D(2) dopamine receptor (Homo sapiens) (UniProt P14416) (assay: HTS Assay for Allosteric Antagonists of the Human D2 Dopamine Receptor: Primary Screen for Antagonists). Settings: HEK293 TREx D2 cells, calcium flux, dopamine EC80; at 10 µM; hits give high values.
In short: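 Inhibition of EC80 dopamine-driven calcium flux, recorded kinetically, defines activity here; cells are a tetracycline-induced HEK293 T-REx line expressing force-coupled D2.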
Further: 0% is about no effect.

Chain of D(2) dopamine receptor (Homo sapiens) (P14416 whole entry, looked up): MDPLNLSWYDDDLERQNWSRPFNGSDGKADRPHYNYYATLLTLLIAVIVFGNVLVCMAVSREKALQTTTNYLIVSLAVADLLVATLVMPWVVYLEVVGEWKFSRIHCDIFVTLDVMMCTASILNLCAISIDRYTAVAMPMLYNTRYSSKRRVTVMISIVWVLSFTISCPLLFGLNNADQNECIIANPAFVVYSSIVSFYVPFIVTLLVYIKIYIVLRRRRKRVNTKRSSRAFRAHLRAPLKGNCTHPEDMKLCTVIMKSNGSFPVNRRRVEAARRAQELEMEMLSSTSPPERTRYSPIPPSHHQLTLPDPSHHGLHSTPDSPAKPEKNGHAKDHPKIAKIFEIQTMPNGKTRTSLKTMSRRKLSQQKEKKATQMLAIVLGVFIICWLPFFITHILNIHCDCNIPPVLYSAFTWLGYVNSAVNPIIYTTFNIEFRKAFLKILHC

Structure (SMILES)	inhibition
CCC1CCC2(CC1)NC(=O)N(CC(=O)Nc1ccc(OC)cc1)C2=O (stereo not drawn)	21.9%
Cc1ccc(NC(=O)CCCNC(=O)c2ccc(Cl)cc2)cc1S(=O)(=O)N1CCCCC1	2.49%
O=S(=O)(c1ccc(Br)cc1)c1nc(-c2ccccc2)oc1NCc1cccnc1	9.02%
Cc1c(C(=O)NNC(=O)c2ccncc2)oc2ccccc12	13.9%
COc1ccc(CNC(=O)C(NS(=O)(=O)c2cccc3nsnc23)C(C)C)cc1 (stereo not drawn)	7.26%
O=C(O[C@H]1[C@H](Cc2ccccc2)NS(=O)(=O)[C@H]2C[C@@H]3C=C[C@]12O3)c1ccc([N+](=O)[O-])cc1	19.3%
CN1C(C(=O)NCc2ccco2)CC2Cn3c(nc4ccccc43)C21 (stereo not drawn)	12.7%
Cc1ccc2nc(Nc3ccccc3)cc(C)c2c1	-16.8%
Cc1ccc(NC(=O)Cc2nc(COC(=O)C(C)NS(=O)(=O)c3ccc(C)cc3)cs2)cc1 (stereo not drawn)	2.42%
CCc1ccc(CN(C)C(C)C(=O)Nc2ccc(S(=O)(=O)N3CCCC3)cc2)cc1 (stereo not drawn)	12.7%
Cc1cc(C)n2nc(C(=O)Nc3cccc(S(=O)(=O)N4CCOCC4)c3)nc2n1	7.16%
COc1ccc(CCNC(=O)c2cnc(Cl)c(Cl)c2)cc1	2.2%
CC(C)c1ccc(S(=O)(=O)N2CCN(C(C)C(=O)NC3CCCC3)CC2)cc1 (stereo not drawn)	-16.2%
O=C(CN1C(=O)NC2(CCOc3ccccc32)C1=O)NCc1ccc(F)cc1 (stereo not drawn)	26.3%
O=C(CN1CCCCC1)Nc1ccccc1C(=O)NC1CC1	7.71%
CC1CCC(CN2CCN=C2N(C)C)CC1 (stereo not drawn)	11.2%
CC1(C)NC(=O)N(CC(=O)N2CCN(S(=O)(=O)c3ccccc3F)CC2)C1=O	-6.83%
CCOC(=O)CNc1nc(Cl)nc(Nc2ccccc2)n1	6.97%
CN(CC(=O)Nc1ccc(F)c(F)c1F)C(=O)C1CC(=O)N(C2CCCC2)C1 (stereo not drawn)	-11.5%
Cc1ccc(S(=O)(=O)N(C)C)cc1NC(=O)CN1c2cccc3cccc(c23)S1(=O)=O	37% (active)
O=C1/C(=C/c2ccc(F)cc2)SC(=S)N1CCCC(=O)N1CCCCC1CCO (stereo not drawn)	31.6% (active)
COC(=O)c1ccc(Cc2ccccc2)o1	-18.3%
O=C(CN1CCN(c2cccc(Cl)c2)CC1)Nc1ccc(S(=O)(=O)N2CCOCC2)cc1	30.5% (active)
Cc1ccc(N2C(=O)C3C4C=CC(CC4)C3C2=O)cc1Br (stereo not drawn)	54.9% (active)
Cc1ccc(-n2nc(C)c(/C=N/NC(=O)c3cccs3)c2Cl)cc1	32.5% (active)
CC(CCc1ccc(O)cc1)NCc1ccc(Cl)cc1Cl (stereo not drawn)	57% (active)
COc1ccc(Cl)cc1NC(=O)CN(C)CC(=O)Nc1ccc2c(c1)OCO2	-18.1%
O=C(Cn1cc(-c2nnnn2-c2ccc(Cl)cc2)c(=O)c2ccccc21)c1ccccc1	-5.55%
